Measured values published in PubChem BioAssay AID1159580 (chemical genetic matrix, 2015).
In all, about 5,500 compounds went through this assay and about 2,000 (36%) were called active. About 18% were inconclusive and are not listed. No stated cut-off is given here; in the data, active means normalized growth mostly below about 0.91 (no sharp cut-off); inconclusive means no clear call, values can overlap the other calls; inactive means mostly above about 0.92. The list shows a part of the results.

Assay: chemical genetic growth profiling, strain panel (AID 1159580);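 further: tested at 20 µM; growth read once vehicle control cultures reached saturation at 30 °C; 1 = growth at the plate median or of vehicle wells; lower values mean less growth of the strain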
Settings: S. cerevisiae deletion strains, growth OD

Measured: normalized growth

c1ccc2c(c1)sc1ccccc12
inactive: locus YJR043C, strain POL32, active compounds read low 0.99 | locus YJR066W, strain TOR1, active compounds read low 0.974 | locus YKL009W, strain mrt4, active compounds read low 0.966 | locus YKL068W, active compounds read low 0.973 | locus YKL085W, strain MDH1 (second series), active compounds read low 0.971 | locus YKL085W, strain MDH1, active compounds read low 0.971 | locus YLL041C, strain sdh2, active compounds read low 0.935 | locus YLR039C, strain RIC1, active compounds read low 0.735 | locus YLR058C, strain SHM2, active compounds read low 0.968 | locus YLR102C, strain apc9, active compounds read low 0.974 | locus YLR113W, strain HOG1, active compounds read low 1.02 | locus YLR262C, strain YPT6, active compounds read low 0.656 | locus YLR268W, strain sec22, active compounds read low 0.897 | locus YLR330W, strain CHS5, active compounds read low 0.95 | locus YLR342W, strain FKS1 (second series), active compounds read low 1.03 | locus YLR342W, strain FKS1, active compounds read low 0.959 | locus YLR357W, strain rsc2, active compounds read low 0.909 | locus YLR370C, strain arc18, active compounds read low 0.929 | locus YLR384C, strain iki3, active compounds read low 0.939 | locus YML016C, strain PPZ1, active compounds read low 0.988 | locus YML124C, strain tub3, active compounds read low 0.971 | locus YMR078C, strain ctf18, active compounds read low 0.967 | locus YMR231W, strain pep5, active compounds read low 0.967 | locus YMR263W, strain SAP30, active compounds read low 0.954 | locus YMR307W, strain GAS1, active compounds read low 0.869 | locus YNL067W, strain RPL9B, active compounds read low 0.955 | locus YNL128W, strain TEP1, active compounds read low 0.965 | locus YNL183C, strain NPR1, active compounds read low 0.96 | locus YNL209W, strain ssb2, active compounds read low 0.948 | locus YNL233W, strain BNI4, active compounds read low 0.873 | locus YNL250W, strain rad50, active compounds read low 0.974 | locus YNL271C, strain bni1, active compounds read low 0.95 | locus YNL298W, strain CLA4, active compounds read low 0.929 | locus YNR052C, strain pop2, active compounds read low 0.991 | locus YOL012C, strain htz1 0.804 | locus YOL147C, strain pex11, active compounds read low 0.953 | locus YOR061W, strain CKA2, active compounds read low 0.994 | locus YOR069W, strain VPS5, active compounds read low 0.996 | locus YOR070C, strain gyp1, active compounds read low 0.937 | locus YOR080W, strain dia2, active compounds read low 0.948 | locus YOR136W, strain idh2, active compounds read low 0.951 | locus YOR144C, strain elg1, active compounds read low 0.972 | locus YOR231W, strain MKK1, active compounds read low 1.03 | locus YOR270C, strain vph1, active compounds read low 1.02 | locus YOR290C, strain snf2, active compounds read low 0.891 | locus YOR316C, strain cot1, active compounds read low 0.966 | locus YPL240C, strain hsp82, active compounds read low 0.934 | locus YPL241C, strain CIN2, active compounds read low 0.999 | locus YPL256C, strain CLN2, active compounds read low 0.984 | locus YPR119W, strain clb2, active compounds read low 0.965 | locus YPR141C, strain kar3, active compounds read low 0.959 | locus YPR163C, strain tif3, active compounds read low 0.983 | locus YPR167C, strain met16, active compounds read low 0.972
active: locus YKL160W, strain elf1, active compounds read low 0.845 | locus YKR001C, strain vps1, active compounds read low 0.812 | locus YKR026C, strain gcn3, active compounds read low 0.835 | locus YKR091W, strain srl3, active compounds read low 0.924 | locus YLL001W, strain dnm1, active compounds read low 0.768 | locus YLL026W, active compounds read low 0.814 | locus YLR027C, strain aat2, active compounds read low 0.757 | locus YLR221C, strain rsa3, active compounds read low 0.779 | locus YLR258W, strain gsy2, active compounds read low 0.891 | locus YLR262C, strain YPT6 (second series), active compounds read low 0.315 | locus YLR320W, strain mms22, active compounds read low 0.662 | locus YLR371W, strain rom2, active compounds read low 0.854 | locus YLR418C, strain cdc73, active compounds read low 0.785 | locus YML032C, strain rad52, active compounds read low 0.9 | locus YML120C, strain ndi1, active compounds read low 0.749 | locus YMR058W, strain fet3, active compounds read low 0.774 | locus YMR125W, strain sto1, active compounds read low 0.844 | locus YMR129W, active compounds read low 0.909 | locus YMR205C, strain PFK2, active compounds read low 0.737 | locus YMR223W, strain ubp8, active compounds read low 0.86 | locus YNL071W, strain lat1, active compounds read low 0.613 | locus YNL153C, strain GIM3, active compounds read low 0.728 | locus YNL248C, strain rpa49, active compounds read low 0.748 | locus YNL307C, strain MCK1, active compounds read low 0.849 | locus YNL322C, strain KRE1 (second series), active compounds read low 0.894 | locus YNR049C, strain mso1, active compounds read low 0.915 | locus YOR001W, strain rrp6, active compounds read low 0.714 | locus YOR083W, strain WHI5, active compounds read low 0.812 | locus YOR106W, strain vam3, active compounds read low 0.727 | locus YOR184W, strain ser1, active compounds read low 0.676 | locus YOR265W, strain rbl2, active compounds read low 0.873 | locus YPL051W, strain arl3, active compounds read low 0.776 | locus YPL078C, strain atp4, active compounds read low 0.691 | locus YPL106C, strain sse1, active compounds read low 0.778 | strain wtn01, active compounds read low 0.893
